From PubChem BioAssay AID1851 (National Center for Advancing Translational Sciences (NCATS), 2009)
Among all 16,000 compounds or so, about 5,800 (36%) were called active. Roughly 23% stayed inconclusive and do not appear here. Calls follow the shape of the dose curve; as a rule, active = well fitted curve in the direction sought with a large enough effect; inconclusive = small, poorly fitted or top-dose-only effect, or effect the other way; inactive = no such curve, though single readings can be large or run the other way. This is one part of the list.

Molecular target: Cytochrome P450 2C19 (Homo sapiens) (UniProt P33261)
Assay: Cytochrome panel assay with activity outcomes
Details: recombinant CYP, pro-luciferin dealkylation, luminescence, p450-cyp2c19; series mostly up to 57.1 µM; activity, negative = inhibition: at the top concentration
% is scaled to controls: 0 for no effect and ±100 for the full control effect.

Sequence of Cytochrome P450 2C19 (Homo sapiens) (P33261 whole entry, looked up): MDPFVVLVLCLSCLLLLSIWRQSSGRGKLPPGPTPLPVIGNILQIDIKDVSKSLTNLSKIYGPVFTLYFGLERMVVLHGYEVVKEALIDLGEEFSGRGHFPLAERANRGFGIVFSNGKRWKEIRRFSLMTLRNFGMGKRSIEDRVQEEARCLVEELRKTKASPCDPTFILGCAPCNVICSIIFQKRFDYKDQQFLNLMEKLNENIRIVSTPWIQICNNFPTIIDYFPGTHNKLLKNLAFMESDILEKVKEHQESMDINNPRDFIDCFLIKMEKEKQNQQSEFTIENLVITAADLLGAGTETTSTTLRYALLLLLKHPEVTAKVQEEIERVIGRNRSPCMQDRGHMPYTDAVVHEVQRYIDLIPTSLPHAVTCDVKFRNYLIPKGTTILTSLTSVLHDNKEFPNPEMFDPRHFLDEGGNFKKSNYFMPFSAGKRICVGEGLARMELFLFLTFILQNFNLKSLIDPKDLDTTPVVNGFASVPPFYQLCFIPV

| SMILES | activity, negative = inhibition | AC50 |
| --- | --- | --- |
| CC(C)C(=O)NC(=S)Nc1ccccc1C(=O)Nc1ccccc1 |  | 15.8 µM (active) |
| Cc1ccccc1NC(=O)c1cnc(Nc2nc3ccccc3s2)nc1C | -11.9% (inactive) |  |
| Cn1c(C(=O)O)c(CC(=O)NCc2cccnc2)c2ccccc21 | 4.63% (inactive) |  |
| O=C(N[C@@H](c1ccccc1)[C@@H]1C[C@H]1C(=O)O)OCc1ccccc1 | -33% (inactive) |  |
| COc1ccc(S(=O)(=O)N2CC3C4C=CC(C4)C3C2)cc1 (configuration not stated) |  | 0.891 µM (active) |
| O=C(O)[C@@H]1CS[C@@]2(CCCN(Cc3ccccc3)C2)N1 | 7.34% [at 11.4 µM] (inactive) |  |
| C/C(=N\Nc1ccc([N+](=O)[O-])cc1)c1cccc(N)c1 |  | 1.26 µM (active) |
| CON(c1nc(N(C)C)nc(N(C)C)n1)S(=O)(=O)c1ccccc1Cl |  | 4.47 µM (active) |
| CC(C(=O)NCc1ccc2c(c1)OCO2)N1c2cccc3cccc(c23)S1(=O)=O (configuration not stated) |  | 0.794 µM (active) |
| CCC(=O)NC(NC(=O)CC)C(Cl)Cl | 3.92% (inactive) |  |
| CCCCC(C=O)NC(=O)C(CC(C)C)NC(=O)OCc1ccccc1 (configuration not stated) |  | 10 µM (active) |
| CC1=C/C(=N/O)C([C@H]2C=C(C)CC(C)(C)[C@@H]2O)C(C)(C)C1 (some centres not stated) |  | 1.58 µM (active) |
| COc1ccc2[nH]c(-c3ccccc3)c(CCNC(C)=O)c2c1 |  | 7.94 µM (active) |
| CC1=NN(c2ccccc2)C(=O)/C1=C\N1CC(C)OC(C)C1 (configuration not stated) | 19.4% (inactive) |  |
| CCn1c(SCC(=O)Nc2ccc3c(c2)OCCO3)nc2c(c1=O)SC(C)C2 (configuration not stated) |  | 8.91 µM (active) |
| Clc1ccc(Cc2nc(-c3cccnc3)no2)cc1 |  | 1.78 µM (active) |
| Cc1ccc(C(C2C(=O)CC(C)(C)CC2=O)C2C(=O)CC(C)(C)CC2=O)s1 |  | 11.2 µM (active) |
| CCOC(=O)Nc1ccc(C(=O)NCC2CCCO2)cc1 (configuration not stated) | 14.5% (inactive) |  |
| CCOC(=O)C1=C(CSc2nc3ccccc3s2)NC(=O)NC1c1cc(C)ccc1C (configuration not stated) |  | 7.94 µM (active) |
| Cc1noc(C)c1C(=O)N1CCC[C@@]2(CCN(Cc3nccs3)C2)C1 | 12.4% (inactive) |  |
| COc1cccc(-c2cncnc2NCCc2cnc[nH]2)c1 |  | 0.01 µM (active) |

| SMILES | activity, negative = inhibition | AC50 |
| --- | --- | --- |
| COC(=O)N1CCC2(CCCN(c3ccc(-c4ccccc4)cc3)C2)CC1 | -24.4% (inactive) |  |
| O=C(c1cnccn1)N1CCC2(CC1)CN(Cc1cc(C(F)(F)F)cc(C(F)(F)F)c1)C2 | -28.5% (inactive) |  |
| CCNc1ncc2nc(-c3ccc(OC)cc3)c(=O)n(Cc3cccc(OC)c3)c2n1 | -18.3% (inactive) |  |
| CN(C)Cc1cc(O)c(O)c(CN(C)C)c1 | -24% [at 11.4 µM] (inactive) |  |
| COc1cccc(Nc2ncc3nc(C)c(=O)n(CCC#N)c3n2)c1 | -15.9% (inactive) |  |
| Cc1ccc2nc(-c3ccc(NC(=O)c4ccc(N)cc4)c(S(=O)(=O)O)c3)sc2c1 | 0.214% [at 11.4 µM] (inactive) |  |
| COc1ccc(CNC(=O)c2csc(Cc3ccc(Cl)cc3)n2)cc1 |  | 2.51 µM (active) |
| Cc1nnc(-c2cnn(-c3ccccc3)c2N)n1Cc1ccc(F)cc1 |  | 17.8 µM (active) |
| CN1CCN(c2ncc3nc(-c4cccs4)c(=O)n(C[C@H]4CCCO4)c3n2)CC1 | -16.1% (inactive) |  |
| COc1ccc2nc(NC(=O)C3CCN(S(=O)(=O)c4cccc5nsnc45)CC3)sc2c1 |  | 1.41 µM (active) |
| C[n+]1cc(-c2ccccc2)n2c1CCCCC2 |  | inactive |
| CCC(=O)NNc1cc(=O)c2c(=O)n(C)c(=O)n(C)c2[nH]1 | 9.13% (inactive) |  |
| CC(=O)OC[C@@H]1O[C@H](C/C=N\O[C@@H]2O[C@H](COC(C)=O)[C@@H](OC(C)=O)[C@H](OC(C)=O)[C@H]2OC(C)=O)C=C[C@@H]1OC(C)=O | 12.3% [at 11.4 µM] (inactive) |  |
| C=CC1=C(C(=O)O)N2C(=O)[C@@H](NC(=O)/C(=N\OCC(=O)O)c3csc(N)n3)[C@@H]2SC1 | 21.8% [at 25.6 µM] (inactive) |  |
| Cn1c(=S)c2[nH]c(SCCN3C(=O)c4ccccc4C3=O)nc2n(C)c1=O | 17.2% [at 11.4 µM] (inactive) |  |
| Cn1cccc1C(=O)N1CCC2(CC1)CCN(c1ccncc1)CC2 | -34.4% (inactive) |  |
| CC1(C)CCCN(C(=O)N2c3ccccc3Sc3ccccc32)C1 |  | 0.562 µM (active) |
| Cc1nc2c(O)cccc2c(=O)[nH]1 |  | 0.398 µM (active) |
| CO[C@H]1COC(=O)[C@@H](Cc2ccccc2)NC(=O)[C@@H](C)COC(=O)C/C=C\[C@@H]1C | -5.86% [at 11.4 µM] (inactive) |  |
| C=CCNc1nc(-c2ccc(Cl)cc2)cs1 |  | 3.16 µM (active) |
| Cc1cc(NC(=O)c2ccccc2Cl)c(C(C)C)cc1O |  | 3.98 µM (active) |

| SMILES | activity, negative = inhibition | AC50 |
| --- | --- | --- |
| O=[N+]([O-])c1ccc(C=Nc2ccc(Cl)cc2Cl)s1 |  | 7.08 µM (active) |
| Cc1cccc(CN(C)CCc2ccccn2)c1 |  | 15.8 µM (active) |
| CC1CCCC(NC(=O)C2CCN(S(=O)(=O)N3CCOCC3)CC2)C1C (configuration not stated) | -28.5% (inactive) |  |
| O=C(NCCO[N+](=O)[O-])c1cccnc1 |  | 3.98 µM (active) |
| CC(c1ccccc1C(O)c1ccccc1)N(C)C (configuration not stated) | -16.6% (inactive) |  |
| CC1CC(C)CN(C/C=C/c2ccccc2[N+](=O)[O-])C1 (configuration not stated) |  | 7.08 µM (active) |
| CCC/C=C(\CCC)C(NS(=O)(=O)c1cccs1)c1ccc(C(=O)OC)cc1 (configuration not stated) |  | 0.794 µM (active) |
| Nc1cc(-c2ccncc2)c[nH]c1=O |  | 5.01 µM (active) |
| Cc1ccccc1OCCCn1c(=O)sc2ccccc21 |  | 1 µM (active) |
| CCn1c2ccccc2c2cc(NS(=O)(=O)c3ccccc3C)ccc21 |  | 0.282 µM (active) |
| CCN1C(=O)[C@H]2[C@H]3[C@H](O)[C@H](O)C/C(=N/O[C@@H]4O[C@H](COC(C)=O)[C@@H](OC(C)=O)[C@H](OC(C)=O)[C@H]4OC(C)=O)[C@@H]3CC[C@@H]2C1=O | 34.2% [at 11.4 µM] (inactive) |  |
| C=CCNC(=S)Nc1ccc2nc(C)c(C)nc2c1 | -19.7% (inactive) |  |
| COc1ccc(S(=O)(=O)Nc2ccc(S(=O)(=O)N3CCCCC3)cc2)cc1C |  | 2.82 µM (active) |
| COC(=O)CCC(=O)NNC(=O)c1ccc(Br)cc1 | -12.7% (inactive) |  |
| O=C(O)c1nnsc1COCc1ccccc1 | 2.27% [at 11.4 µM] (inactive) |  |
| COC(=O)c1ccc(NC(=S)N2CCN(Cc3cccc(C)c3)CC2)cc1 |  | 4.47 µM (active) |
| Cc1ccc(-n2c(C)nc3c(cnn3-c3ccc(F)cc3)c2=O)cc1C |  | 22.4 µM (active) |
| CCOC(=O)C1CCCN(C(=O)CSCc2ccccc2)C1 (configuration not stated) |  | 11.2 µM (active) |
| Cc1cc(C)n(CC(O)COc2ccccc2)n1 (configuration not stated) |  | 8.91 µM (active) |
| CN(C)Cc1c[nH]c2nc[nH]c(=O)c12 | 42.6% [at 11.4 µM] (inactive) |  |
